# Assay results as given in PubChem BioAssay (EPA / NIEHS).
# Records with an inconclusive call do not appear. The source made the active and inactive calls. The calls were made as follows, unless noted: active = hit-call score of the fitted dose curve at least 0.9, where 1 is the maximum; inactive = score below 0.9.
# Columns and labels:
# [1] = CCTE_Deisenroth_AIME_96WELL_CTox_Active: Cytotoxicity Assessment (CTOX) in CCTE's 96-well Estrogen Receptor Transactivation Assay with AIME metabolic competence (metabolism positive), Deisenroth Lab (AID 2284028; active = hit-call score of the fitted dose curve at least 0.9, where 1 is the maximum)
# Method in brief: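 Chemicals (0.002–200 uM) were first incubated 2 h with alginate-immobilized phenobarbital/beta-naphthoflavone-induced male rat liver S9; conditioned medium then went onto VM7Luc4E2 cells for 24 h, with viability read by protease-substrate fluorescence, fitted bidirectionally.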
# [2] = CCTE_Harrill_HTTr_Viability_MCF7: CCTE's 6-hour Cell Viability Assessment for the High-Throughput Transcriptomics (HTTr) Platform, in MCF-7 cells cultured in DMEM + 10% fetal bovine serum, Harrill Lab (AID 2284010)
# Method in brief: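 Membrane integrity was scored by high-content imaging of propidium iodide dye exclusion after a 6 h exposure across an eight-point dilution series. Data were fitted bidirectionally relative to DMSO as negative control and baseline.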
# [3] = CCTE_Harrill_HTTr_Apoptosis_MCF7: CCTE's 6-hour Apoptosis Assessment for the High-Throughput Transcriptomics (HTTr) Platform, in MCF-7 cells cultured in DMEM + 10% fetal bovine serum, Harrill Lab (AID 2284011)
# Method in brief: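 Apoptosis in MCF-7 cells grown in DMEM with 10% fetal bovine serum was scored after a six hour exposure by high content imaging of caspase-3/7 activation (CellEvent Caspase 3/7 Green), with DMSO serving as negative control and baseline.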
# [4] = CCTE_Harrill_HTTr_CellCount_MCF7: CCTE's Cell Proliferation Assessment for the High-Throughput Transcriptomics (HTTr) Platform, Harrill Lab (AID 2284012; active = hit-call score of the fitted dose curve at least 0.9, where 1 is the maximum;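 also: cells exposed to compound for six hours; intended direction is loss of nuclei count meaning fewer cells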)
# Method in brief: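 MCF-7 cells were exposed for 6 h to an eight-point dilution series; Hoechst-labeled nuclei were counted by high content imaging. Curves were fitted bidirectionally against DMSO as negative control and baseline, with signal loss indicating reduced cell count.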
# [5] = target: Estrogen receptor (Homo sapiens) (UniProt P03372); assay: CCTE_Deisenroth_AIME_96WELL_LUC_Inactive: CCTE's 96-well Estrogen Receptor Transactivation Assay without AIME metabolic competence (ERTA luciferase; metabolism negative), Deisenroth Lab (AID 2284025; active = hit-call score of the fitted dose curve at least 0.9, where 1 is the maximum)
# Estrogen receptor (Homo sapiens), sequence (P03372 whole entry, looked up): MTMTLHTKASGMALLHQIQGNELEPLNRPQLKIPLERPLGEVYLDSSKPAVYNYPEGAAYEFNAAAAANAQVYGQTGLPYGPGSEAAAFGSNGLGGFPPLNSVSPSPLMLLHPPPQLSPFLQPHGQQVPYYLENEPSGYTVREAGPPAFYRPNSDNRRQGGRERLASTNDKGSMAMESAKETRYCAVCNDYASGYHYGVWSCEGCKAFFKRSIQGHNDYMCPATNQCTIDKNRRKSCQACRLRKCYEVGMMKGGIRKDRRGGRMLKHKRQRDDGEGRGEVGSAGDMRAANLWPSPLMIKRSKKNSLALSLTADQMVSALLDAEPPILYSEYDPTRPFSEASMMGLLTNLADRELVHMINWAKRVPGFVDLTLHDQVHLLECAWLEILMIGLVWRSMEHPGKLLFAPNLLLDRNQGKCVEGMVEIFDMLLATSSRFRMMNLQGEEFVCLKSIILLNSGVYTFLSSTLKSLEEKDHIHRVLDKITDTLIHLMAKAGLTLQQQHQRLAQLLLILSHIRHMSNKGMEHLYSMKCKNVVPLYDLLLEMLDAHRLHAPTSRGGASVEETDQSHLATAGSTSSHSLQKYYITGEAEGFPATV
# Method in brief: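 VM7Luc4E2 breast cells, luciferase read 24 h after dosing with medium pre-incubated 2 h on alginate-water lids (metabolism negative). 10-point series 0.002–200 uM, single technical replicate, n≥4; fit relative to 17beta-estradiol.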
# [6] = target: Estrogen receptor (Homo sapiens) (UniProt P03372); assay: CCTE_Deisenroth_AIME_96WELL_LUC_Active: CCTE's 96-well Estrogen Receptor Transactivation Assay with AIME metabolic competence (ERTA luciferase; metabolism positive), Deisenroth Lab (AID 2284023; active = hit-call score of the fitted dose curve at least 0.9, where 1 is the maximum)
# Method in brief: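 Chemicals pre-incubated 2 h with alginate-immobilized phenobarbital/beta-naphthoflavone-induced male Sprague Dawley rat liver S9, then medium transferred to VM7Luc4E2 cells for 24 h luciferase read-out. 10-point series 0.002 - 200 uM; fitted relative to 17beta-estradiol.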
smiles,measurement,setting,value
O=c1c(-c2ccc(O)cc2)coc2cc(O)ccc12,outcome,[1],inactive
COc1cc(CCC(=O)CC(=O)CCc2ccc(O)c(OC)c2)ccc1O,outcome,[2],inactive
same,outcome,[3],inactive
same,outcome,[4],inactive
same,outcome,[5],inactive
same,AC50,[1],150 µM (active)
COC(=O)CCCCC(=O)OC,outcome,[2],inactive
same,outcome,[3],inactive
same,outcome,[4],inactive
O=[N+]([O-])c1ccc(O)cc1,outcome,[2],inactive
same,outcome,[3],inactive
same,outcome,[4],inactive
CC1=C(/C=C/C(C)=C/C=C/C(C)=C/C(=O)O)C(C)(C)CCC1,outcome,[2],inactive
same,outcome,[3],inactive
same,outcome,[4],inactive
CCCCCCCCOC(=O)CCCCCCCCC(=O)OCCCCCCCC,outcome,[2],inactive
same,outcome,[3],inactive
same,outcome,[4],inactive
CCOC(=O)CC(O)(CC(=O)OCC)C(=O)OCC,outcome,[2],inactive
same,outcome,[3],inactive
same,outcome,[4],inactive
Cc1cc(C)c(O)c(C)c1,outcome,[2],inactive
same,outcome,[3],inactive
same,outcome,[4],inactive
CC(=O)CC(C)(C)O,outcome,[2],inactive
same,outcome,[3],inactive
same,outcome,[4],inactive
CC(C)(C)c1ccc(O)c(C(C)(C)C)c1,outcome,[2],inactive
same,outcome,[3],inactive
same,outcome,[4],inactive
same,AC50,[6],26.4 µM (active)
same,AC50,[1],155 µM (active)
OCCC(F)(F)C(F)(F)C(F)(F)C(F)(F)C(F)(F)C(F)(F)F,outcome,[2],inactive
same,outcome,[3],inactive
same,outcome,[4],inactive
CCc1nn(C2CCCCC2)c2cc(C3(C#N)CCC(C(=O)O)CC3)ccc12 (stereo not given),outcome,[2],inactive
same,outcome,[3],inactive
same,outcome,[4],inactive
C=C(C)C(=O)OCCC(F)(F)C(F)(F)C(F)(F)C(F)(F)C(F)(F)C(F)(F)F,outcome,[2],inactive
same,outcome,[3],inactive
same,outcome,[4],inactive
C[C@@H]1C[C@H]2[C@@H]3CCC4=CC(=O)C=C[C@]4(C)[C@@]3(F)[C@@H](O)C[C@]2(C)[C@@]1(O)C(=O)COP(=O)(O)O,outcome,[2],inactive
same,outcome,[3],inactive
same,outcome,[4],inactive
CCN(CC)CCNc1ccc(CNC=O)c2sc3ccc(OC)cc3c(=O)c12,outcome,[2],inactive
same,outcome,[3],inactive
same,outcome,[4],inactive
NC(=O)N1C(=O)C(C(=O)c2cc(Cl)cs2)c2cc(F)c(Cl)cc21 (stereo not given),outcome,[2],inactive
same,outcome,[3],inactive
same,outcome,[4],inactive
O=C(OCCOCCOC(=O)c1ccccc1)c1ccccc1,outcome,[2],inactive
same,outcome,[3],inactive
same,outcome,[4],inactive
COCC(C)OCC(C)O (stereo not given),outcome,[2],inactive
same,outcome,[3],inactive
same,outcome,[4],inactive
O=C(O)Cc1cc(I)c(Oc2cc(I)c(O)c(I)c2)c(I)c1,outcome,[2],inactive
same,outcome,[3],inactive
same,outcome,[4],inactive
CCCCCCC(=O)O,outcome,[2],inactive
same,outcome,[3],inactive
same,outcome,[4],inactive
CCC(C)(C)C1CCC(O)CC1 (stereo not given),outcome,[2],inactive
same,outcome,[3],inactive
same,outcome,[4],inactive
CC[C@H](C)[C@@H](C(=O)O)n1sc2ccccc2c1=O,outcome,[2],inactive
same,outcome,[3],inactive
same,outcome,[4],inactive
CCCCOCCO,outcome,[2],inactive
same,outcome,[3],inactive
same,outcome,[4],inactive
CCCCC(CC)COC(=O)CCCCC(=O)OCC(CC)CCCC (stereo not given),outcome,[2],inactive
same,outcome,[3],inactive
same,outcome,[4],inactive
same,outcome,[6],inactive
same,outcome,[5],inactive
same,outcome,[1],inactive
c1ccc2c(c1)ccc1ccccc12,outcome,[2],inactive
same,outcome,[3],inactive
same,outcome,[6],inactive
same,AC50,[5],133 µM (active)
CCCCC(CC)COC(=O)CCCCC(=O)OCc1ccccc1 (stereo not given),outcome,[2],inactive
same,outcome,[3],inactive
same,outcome,[4],inactive
CCCCC[C@H](O)CC(=O)CCc1ccc(O)c(OC)c1,outcome,[2],inactive
same,outcome,[3],inactive
same,outcome,[4],inactive
same,AC50,[6],26 µM (active)
same,AC50,[5],24.9 µM (active)
same,outcome,[1],inactive
c1ccc2c(c1)Cc1ccccc1-2,outcome,[2],inactive
same,outcome,[3],inactive
same,outcome,[4],inactive
same,outcome,[6],inactive
C#C[C@]1(O)CC[C@H]2[C@@H]3CCC4=CC(=O)CC[C@@H]4[C@H]3CC[C@@]21C,outcome,[2],inactive
same,outcome,[3],inactive
same,outcome,[4],inactive
O=C(/C=C/c1ccc(O)cc1)CC(=O)/C=C/c1ccc(O)cc1,outcome,[2],inactive
same,outcome,[3],inactive
same,outcome,[4],inactive
same,AC50,[6],31.4 µM (active)
same,AC50,[5],43.2 µM (active)
same,outcome,[1],inactive
ClC1=C(Cl)C(Cl)(Cl)C(Cl)=C1Cl,outcome,[2],inactive
same,outcome,[3],inactive
same,outcome,[4],inactive
COCC(C)O (stereo not given),outcome,[2],inactive
same,outcome,[3],inactive
same,outcome,[4],inactive
CC(C)(C)c1cccc(C(C)(C)C)c1O,outcome,[2],inactive
same,outcome,[3],inactive
same,outcome,[4],inactive
CCCOC(=O)c1ccc(O)cc1,outcome,[2],inactive
same,outcome,[3],inactive
same,outcome,[4],inactive
c1ccc2cc3c(ccc4ccccc43)cc2c1,outcome,[2],inactive
same,outcome,[3],inactive
same,AC50,[6],11.8 µM (active)
same,AC50,[5],5.25 µM (active)
same,outcome,[1],inactive
